# Measured values from PubChem BioAssay (EPA / NIEHS).
# Activity calls are given as the source filed them. The calls were made as follows: active = hit-call score of the fitted dose curve at least 0.9, where 1 is the maximum; inactive = score below 0.9.
# Tested on: not listed separately
# Assay: ATG_ERE_CIS: Attagene CIS-FACTORIAL HepG2 Assay for Estrogen Response Element (ERE) (AID 2282940)
# Conditions: HepG2 ERE cis-reporter, Attagene RNA transcript; actives raise or lower the signal
# How it was run: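 Human liver cells (HepG2) bearing transiently transfected, promoter-regulated reporter units were exposed 24 h. Reporter mRNA induction was detected by capillary electrophoresis of labelled RT-PCR products and fitted bidirectionally to DMSO.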
SMILES,outcome,AC50
COc1ccc(OC)c(OC)c1,inactive,–
CCCCN,inactive,–
CC(=O)O[C@]1(C(C)=O)CC[C@H]2[C@@H]3C[C@H](C)C4=CC(=O)CC[C@]4(C)[C@H]3CC[C@@]21C,–,9.49 µM (active)
C[C@H]1C[C@H]2[C@@H]3CCC4=CC(=O)C=C[C@]4(C)[C@@]3(F)[C@@H](O)C[C@]2(C)[C@@]1(O)C(=O)COP(=O)(O)O,inactive,–
NCCCN1CCOCC1,inactive,–
O=Cc1ccc(Cl)c([N+](=O)[O-])c1,inactive,–
CCCC(=O)c1cc(O)c(O)cc1O,inactive,–
CC(C)c1cccc(O)c1,–,104 µM (active)
Clc1sc(Cl)c(Cl)c1Cl,inactive,–
COc1nc(C)nc(N)n1,inactive,–
COc1cc2ncnc(Nc3cccc(Cl)c3)c2cc1OC,inactive,–

# Tested on: not listed separately
# Assay: ATG_Ets_CIS: Attagene CIS-FACTORIAL HepG2 Assay for human Erythroblast Transformation Specific (ETS) (AID 2282941)
# Conditions: HepG2 ETS cis-reporter transcription, actives raise or lower the signal
# How it was run: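 RT-PCR/capillary electrophoresis fluorescence read-out of reporter mRNA; HepG2 transient multi-reporter transfection; 24 h compound exposure; gain or loss of signal fitted bidirectionally relative to DMSO.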
SMILES,outcome,AC50
COc1ccc(OC)c(OC)c1,inactive,–
COCCCOc1ccnc(CS(=O)c2nc3ccccc3[nH]2)c1C (stereo not drawn),inactive,–
C=C(C)C(=O)O[C@H]1C[C@@H]2CC[C@@]1(C)C2(C)C,inactive,–
CC(=O)Nc1ccccc1O,inactive,–
CCCCN,inactive,–
OC[C@H]1O[C@H](O[C@]2(CCl)O[C@H](CCl)[C@@H](O)[C@@H]2O)[C@H](O)[C@@H](O)[C@H]1Cl,inactive,–
Cc1ccc(S)cc1,inactive,–
CC(=O)O[C@]1(C(C)=O)CC[C@H]2[C@@H]3C[C@H](C)C4=CC(=O)CC[C@]4(C)[C@H]3CC[C@@]21C,inactive,–
Nc1nc2ccc([N+](=O)[O-])cc2s1,inactive,–
OCCOCCOCCOCCO,inactive,–
OCc1cccnc1,inactive,–
CCCCCC(CO)CCC (stereo not drawn),inactive,–
C[C@H]1C[C@H]2[C@@H]3CCC4=CC(=O)C=C[C@]4(C)[C@@]3(F)[C@@H](O)C[C@]2(C)[C@@]1(O)C(=O)COP(=O)(O)O,inactive,–
NCCCN1CCOCC1,inactive,–
COc1ccc(O)cc1,inactive,–
CC(C)C1CCC(O)CC1 (stereo not drawn),inactive,–
CCOC(=S)SSC(=S)OCC,inactive,–

SMILES,outcome,AC50
CCOC(=O)c1ccccc1OC,inactive,–
O=Cc1ccc(Cl)c([N+](=O)[O-])c1,–,134 µM (active)
S=C(S)NCCNC(=S)S,inactive,–
CCCCCCCCCCCCCC(=O)O,inactive,–
CC1(C)C(=O)N(Br)C(=O)N1Cl,inactive,–
CCCC(=O)c1cc(O)c(O)cc1O,inactive,–
CC(C)c1cccc(O)c1,inactive,–
CC(=O)c1c(C)cc(C(C)(C)C)cc1C,inactive,–
O=C(O)c1cn(-c2ccc(F)cc2)c2cc(N3CCNCC3)c(F)cc2c1=O,inactive,–
Clc1sc(Cl)c(Cl)c1Cl,inactive,–
O=C1CCCCCCCCCCOCCCCO1,inactive,–
C=COCCOCCOCCOC=C,inactive,–
Cc1c(Cl)c(=O)oc2cc(O)ccc12,inactive,–
COc1nc(C)nc(N)n1,inactive,–
CNCCCC12CCC(c3ccccc31)c1ccccc12,–,11.1 µM (active)
COc1cc2ncnc(Nc3cccc(Cl)c3)c2cc1OC,inactive,–

# Target: Hepatocyte nuclear factor 3-beta (Homo sapiens) (UniProt Q9Y261)
# Assay: ATG_FoxA2_CIS: Attagene CIS-FACTORIAL HepG2 Assay for human Forkhead box A2 (FOXA2) (AID 2282942)
# Conditions: HepG2 cis-reporter transcription factor activity, 24 h; actives raise or lower the signal
# How it was run: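 Readout: fluorescent reporter transcripts resolved by capillary electrophoresis after RT-PCR. Transiently transfected HepG2, 24 h compound exposure, endogenous TF activity at cis promoter elements. Gain or loss of signal fitted relative to DMSO.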
# Chain of Hepatocyte nuclear factor 3-beta (Homo sapiens) (Q9Y261 whole entry, looked up): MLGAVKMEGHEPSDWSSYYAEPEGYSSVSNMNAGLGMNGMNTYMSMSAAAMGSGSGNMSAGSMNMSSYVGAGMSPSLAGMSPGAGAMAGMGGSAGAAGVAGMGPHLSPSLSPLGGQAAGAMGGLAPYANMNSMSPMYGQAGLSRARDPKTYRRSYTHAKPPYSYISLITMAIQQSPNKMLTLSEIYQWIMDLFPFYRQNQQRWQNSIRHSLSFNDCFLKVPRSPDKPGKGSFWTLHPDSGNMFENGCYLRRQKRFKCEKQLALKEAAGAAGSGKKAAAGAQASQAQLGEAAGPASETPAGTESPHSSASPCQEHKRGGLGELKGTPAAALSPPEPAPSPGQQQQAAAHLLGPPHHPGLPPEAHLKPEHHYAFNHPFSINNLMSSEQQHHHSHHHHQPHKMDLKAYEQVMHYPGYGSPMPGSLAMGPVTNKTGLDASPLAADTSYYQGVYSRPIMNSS
SMILES,outcome,AC50
COc1ccc(OC)c(OC)c1,inactive,–
COCCCOc1ccnc(CS(=O)c2nc3ccccc3[nH]2)c1C (stereo not drawn),inactive,–
C=C(C)C(=O)O[C@H]1C[C@@H]2CC[C@@]1(C)C2(C)C,inactive,–
CO[Si](C)(OC)c1ccccc1,inactive,–
CC(=O)Nc1ccccc1O,inactive,–
CCCCN,inactive,–
OC[C@H]1O[C@H](O[C@]2(CCl)O[C@H](CCl)[C@@H](O)[C@@H]2O)[C@H](O)[C@@H](O)[C@H]1Cl,inactive,–
Cc1ccc(S)cc1,inactive,–
CC(=O)O[C@]1(C(C)=O)CC[C@H]2[C@@H]3C[C@H](C)C4=CC(=O)CC[C@]4(C)[C@H]3CC[C@@]21C,inactive,–
Nc1nc2ccc([N+](=O)[O-])cc2s1,inactive,–
OCc1cccnc1,inactive,–
CCCCCC(CO)CCC (stereo not drawn),inactive,–
NCCCN1CCOCC1,inactive,–
COc1ccc(O)cc1,inactive,–
CC(C)C1CCC(O)CC1 (stereo not drawn),inactive,–
CCCCCC(=O)OCCc1ccccc1,inactive,–

SMILES,outcome,AC50
CCOC(=S)SSC(=S)OCC,inactive,–
CCOC(=O)c1ccccc1OC,inactive,–
O=Cc1ccc(Cl)c([N+](=O)[O-])c1,–,145 µM (active)
S=C(S)NCCNC(=S)S,inactive,–
CCCCCCCCCCCCCC(=O)O,inactive,–
CCCC(=O)c1cc(O)c(O)cc1O,inactive,–
NCCNCCN,inactive,–
CC(C)c1cccc(O)c1,inactive,–
CC(=O)c1c(C)cc(C(C)(C)C)cc1C,inactive,–
O=C(O)c1cn(-c2ccc(F)cc2)c2cc(N3CCNCC3)c(F)cc2c1=O,inactive,–
Clc1sc(Cl)c(Cl)c1Cl,inactive,–
CC1CC(OC(=O)c2ccccc2O)CC(C)(C)C1 (stereo not drawn),inactive,–
O=C1CCCCCCCCCCOCCCCO1,inactive,–
Cc1c(Cl)c(=O)oc2cc(O)ccc12,inactive,–
COc1nc(C)nc(N)n1,inactive,–

# Tested on: not listed separately
# Assay: ATG_FoxO_CIS: Attagene CIS-FACTORIAL HepG2 Assay for human Forkhead box O (FoxO) (AID 2282943)
# Conditions: HepG2 Attagene cis-reporter, FoxO element, mRNA; actives raise or lower the signal
# How it was run: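 24 h chemical exposure, HepG2 with transient cis-MRTU transfection. RNA extraction, oligo(dT) RT, reporter-specific PCR, primer-extension labelling, HpaI digestion, CE fragment analysis; bidirectional fit, DMSO baseline.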
SMILES,outcome,AC50
COc1ccc(OC)c(OC)c1,inactive,–
COCCCOc1ccnc(CS(=O)c2nc3ccccc3[nH]2)c1C (stereo not drawn),inactive,–
C=C(C)C(=O)O[C@H]1C[C@@H]2CC[C@@]1(C)C2(C)C,inactive,–
CO[Si](C)(OC)c1ccccc1,inactive,–
CC(=O)Nc1ccccc1O,inactive,–
CCCCN,inactive,–
OC[C@H]1O[C@H](O[C@]2(CCl)O[C@H](CCl)[C@@H](O)[C@@H]2O)[C@H](O)[C@@H](O)[C@H]1Cl,inactive,–
Cc1ccc(S)cc1,inactive,–
CC(=O)O[C@]1(C(C)=O)CC[C@H]2[C@@H]3C[C@H](C)C4=CC(=O)CC[C@]4(C)[C@H]3CC[C@@]21C,inactive,–
Nc1nc2ccc([N+](=O)[O-])cc2s1,inactive,–
OCCOCCOCCOCCO,inactive,–
OCc1cccnc1,inactive,–
CCCCCC(CO)CCC (stereo not drawn),inactive,–
C[C@H]1C[C@H]2[C@@H]3CCC4=CC(=O)C=C[C@]4(C)[C@@]3(F)[C@@H](O)C[C@]2(C)[C@@]1(O)C(=O)COP(=O)(O)O,inactive,–
NCCCN1CCOCC1,inactive,–
COc1ccc(O)cc1,inactive,–
CC(C)C1CCC(O)CC1 (stereo not drawn),inactive,–
CCCCCC(=O)OCCc1ccccc1,inactive,–
CCOC(=S)SSC(=S)OCC,inactive,–

SMILES,outcome,AC50
CCOC(=O)c1ccccc1OC,inactive,–
O=Cc1ccc(Cl)c([N+](=O)[O-])c1,–,128 µM (active)
S=C(S)NCCNC(=S)S,inactive,–
CCCCCCCCCCCCCC(=O)O,inactive,–
CC1(C)C(=O)N(Br)C(=O)N1Cl,inactive,–
CCCC(=O)c1cc(O)c(O)cc1O,inactive,–
NCCNCCN,inactive,–
CC(C)c1cccc(O)c1,inactive,–
CC(=O)c1c(C)cc(C(C)(C)C)cc1C,inactive,–
O=C(O)c1cn(-c2ccc(F)cc2)c2cc(N3CCNCC3)c(F)cc2c1=O,inactive,–
Clc1sc(Cl)c(Cl)c1Cl,inactive,–
CC1CC(OC(=O)c2ccccc2O)CC(C)(C)C1 (stereo not drawn),inactive,–
O=C1CCCCCCCCCCOCCCCO1,inactive,–
C=COCCOCCOCCOC=C,inactive,–
Cc1c(Cl)c(=O)oc2cc(O)ccc12,inactive,–
COc1nc(C)nc(N)n1,inactive,–
CNCCCC12CCC(c3ccccc31)c1ccccc12,inactive,–
CCO[Si](CCCS)(OCC)OCC,inactive,–
COc1cc2ncnc(Nc3cccc(Cl)c3)c2cc1OC,inactive,–
